Results filed as inconclusive are left out. Entries that show only a call come without a potency. Calls of active or inactive are those of the source. Unless noted, calls follow the shape of the full dose curve.
Legend:
[1] = qHTS assay to identify small molecule antagonists of the sonic hedgehog signaling (Shh) pathway (AID 1259369); also: nearly all actives have a fitted effect of over 45% in size; also: potency is read from the fitted curve at half-maximal effect
In short: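 Read-out is luminescence from a firefly luciferase gene controlled by the Gli1 response element, in 3T3Gli1-Luc cells pre-incubated 4hr then exposed to compounds and conditioned medium for 24hr.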

[2] = qHTS assay to identify small molecule agonists of the androgen receptor (AR) signaling pathway in the presence of an antagonist - cell viability counter screen (AID 1259379; active = well fitted curve in the direction sought with a large enough effect in the repeat runs; an effect the other way counts as inactive or inconclusive;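 also: MDA-kb2 human breast cancer cells carrying an MMTV luciferase reporter; series mostly up to about 92 µM; nearly all actives have a fitted effect of over 25% in size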)
In short: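 Each compound was tested at 15 concentrations on MDA-kb2 cells in the presence of 3.0uM nilutamide. Viability was measured by CellTiter-Fluor fluorescence after a 16 hr incubation at 37C in a CO2-free atmosphere.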

[3] = qHTS assay to identify small molecule agonists of the estrogen receptor beta (ER-beta) signaling pathway - cell viability counter screen (AID 1259380; active = well fitted curve in the direction sought with a large enough effect in the repeat runs; an effect the other way counts as inactive or inconclusive; also: nearly all actives have a fitted effect of over 30% in size; also: potency is read from the fitted curve at half-maximal effect)
In short: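 Compounds dissolved in DMSO were pin-transferred onto ER-beta-UAS-bla HEK293T cells that had settled 6 hr, and exposure ran 16 hr at 37C. Following the reporter read, CellTiter-Glo luminescence after 30 min at room temperature indicated cytotoxicity.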

[4] = qHTS assay to identify small molecule antagonists of the estrogen receptor beta (ER-beta) signaling pathway - cell viability counter screen (AID 1259382; active = well fitted curve in the direction sought with a large enough effect in the repeat runs; an effect the other way counts as inactive or inconclusive; also: nearly all actives have a fitted effect of over 55% in size; also: potency is read from the fitted curve at half-maximal effect)
In short: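 CellTiter-Glo ATP luminescence measured after the LiveBLAzer read in the same wells; ER-beta-UAS-bla HEK293T cells, 16 hr compound treatment with 1nM 17-beta-estradiol agonist at 37C, 5% CO2.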

[5] = molecular target: Estrogen receptor (Homo sapiens) (UniProt P03372); experiment: qHTS assay to identify small molecule agonists of the estrogen receptor alpha (ER-alpha) signaling pathway in the presence of an antagonist (AID 1259383); also: top concentration of the series differs between compounds; nearly all actives have a fitted effect of over 15% in size
In short: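 Luminescent ERE-luciferase reporter, VM7Luc4E2 cells (endogenous ER-alpha); 10.0nM ICI-182,780 final; 15-point compound titration; 22hr at 37C; ONE-Glo, 30min RT.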

[6] = qHTS assay to identify small molecule agonists or antagonists of the thyroid stimulating hormone receptor (TSHR) signaling pathway - wild type cell line counter screen (AID 1259384)
In short: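 Wild-type HEK293 cells were plated 18 h at 37 C/5% CO2, pin-dosed with compound plus Ro20-1724 medium, held 30 min at room temperature, then given cAMP-d2 and anti-cAMP-cryptate; fluorescence was read after 1 h. Fifteen concentrations, triplicate.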

[7] = molecular target: Thyrotropin receptor (Homo sapiens) (UniProt P16473); experiment: qHTS assay to identify small molecule antagonists of the thyroid stimulating hormone receptor (TSHR) signaling pathway (AID 1259385); also: nearly all actives have a fitted effect of over 20% in size; also: potency is read from the fitted curve at half-maximal effect
In short: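 TSHR-HEK293 cells were plated and held 18 h at 37C/5% CO2, then given compound plus Ro20-1724 and stimulated with TSH at 1.5 ng/mL final. After 30 min at room temperature, cAMP was detected with cAMP-d2/anti-cAMP-cryptate (1 h) by fluorescence.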

[8] = molecular target: Androgen receptor (Homo sapiens) (UniProt P10275); experiment: qHTS assay to identify small molecule agonists of the androgen receptor (AR) signaling pathway in the presence of an antagonist (AID 1259381); also: nearly all actives have a fitted effect of over 15% in size
In short: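 Plated MDA-kb2 cells (3,000/well) were pre-incubated 5hr, given nilutamide (3.0uM final) or buffer, then dosed with compounds in DMSO at 15 concentrations. Luciferase activity was quantified by luminescence after 16hr at 37C.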

Chain of Estrogen receptor (Homo sapiens) (P03372 whole entry, looked up): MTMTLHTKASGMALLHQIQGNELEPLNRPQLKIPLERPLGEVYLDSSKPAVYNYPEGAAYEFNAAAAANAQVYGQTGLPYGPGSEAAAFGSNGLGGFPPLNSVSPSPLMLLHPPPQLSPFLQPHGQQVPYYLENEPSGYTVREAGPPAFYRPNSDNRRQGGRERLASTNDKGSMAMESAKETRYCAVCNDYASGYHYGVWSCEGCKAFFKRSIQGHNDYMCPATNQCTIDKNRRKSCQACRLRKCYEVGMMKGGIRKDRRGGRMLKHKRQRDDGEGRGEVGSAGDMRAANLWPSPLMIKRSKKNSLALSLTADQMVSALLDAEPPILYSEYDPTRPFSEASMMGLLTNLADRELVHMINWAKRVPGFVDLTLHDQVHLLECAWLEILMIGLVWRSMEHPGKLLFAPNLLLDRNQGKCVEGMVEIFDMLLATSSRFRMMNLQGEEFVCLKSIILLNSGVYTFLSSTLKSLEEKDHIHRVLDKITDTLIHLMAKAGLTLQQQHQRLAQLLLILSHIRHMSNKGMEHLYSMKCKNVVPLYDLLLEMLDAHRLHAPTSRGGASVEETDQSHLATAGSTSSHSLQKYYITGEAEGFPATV
Chain of Thyrotropin receptor (Homo sapiens) (P16473 whole entry, looked up): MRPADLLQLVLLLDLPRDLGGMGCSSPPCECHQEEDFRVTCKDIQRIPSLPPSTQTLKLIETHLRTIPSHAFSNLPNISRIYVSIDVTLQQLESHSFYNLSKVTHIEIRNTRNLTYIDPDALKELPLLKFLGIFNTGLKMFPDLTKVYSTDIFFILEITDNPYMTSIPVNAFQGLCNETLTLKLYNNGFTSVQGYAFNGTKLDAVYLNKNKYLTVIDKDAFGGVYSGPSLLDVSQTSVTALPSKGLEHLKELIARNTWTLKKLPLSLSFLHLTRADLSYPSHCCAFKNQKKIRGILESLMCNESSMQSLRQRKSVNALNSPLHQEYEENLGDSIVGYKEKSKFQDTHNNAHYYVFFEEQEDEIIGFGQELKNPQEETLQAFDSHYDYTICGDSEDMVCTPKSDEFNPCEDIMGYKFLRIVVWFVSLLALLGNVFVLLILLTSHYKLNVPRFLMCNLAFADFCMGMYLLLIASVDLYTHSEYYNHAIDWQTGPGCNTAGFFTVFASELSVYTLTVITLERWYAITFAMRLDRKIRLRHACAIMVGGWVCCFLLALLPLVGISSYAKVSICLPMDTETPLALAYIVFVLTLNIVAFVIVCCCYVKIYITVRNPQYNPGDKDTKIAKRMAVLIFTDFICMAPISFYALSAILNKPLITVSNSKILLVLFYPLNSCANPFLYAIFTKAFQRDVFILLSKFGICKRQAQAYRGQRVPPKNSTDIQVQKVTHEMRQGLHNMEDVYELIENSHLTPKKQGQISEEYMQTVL
Chain of Androgen receptor (Homo sapiens) (P10275 whole entry, looked up): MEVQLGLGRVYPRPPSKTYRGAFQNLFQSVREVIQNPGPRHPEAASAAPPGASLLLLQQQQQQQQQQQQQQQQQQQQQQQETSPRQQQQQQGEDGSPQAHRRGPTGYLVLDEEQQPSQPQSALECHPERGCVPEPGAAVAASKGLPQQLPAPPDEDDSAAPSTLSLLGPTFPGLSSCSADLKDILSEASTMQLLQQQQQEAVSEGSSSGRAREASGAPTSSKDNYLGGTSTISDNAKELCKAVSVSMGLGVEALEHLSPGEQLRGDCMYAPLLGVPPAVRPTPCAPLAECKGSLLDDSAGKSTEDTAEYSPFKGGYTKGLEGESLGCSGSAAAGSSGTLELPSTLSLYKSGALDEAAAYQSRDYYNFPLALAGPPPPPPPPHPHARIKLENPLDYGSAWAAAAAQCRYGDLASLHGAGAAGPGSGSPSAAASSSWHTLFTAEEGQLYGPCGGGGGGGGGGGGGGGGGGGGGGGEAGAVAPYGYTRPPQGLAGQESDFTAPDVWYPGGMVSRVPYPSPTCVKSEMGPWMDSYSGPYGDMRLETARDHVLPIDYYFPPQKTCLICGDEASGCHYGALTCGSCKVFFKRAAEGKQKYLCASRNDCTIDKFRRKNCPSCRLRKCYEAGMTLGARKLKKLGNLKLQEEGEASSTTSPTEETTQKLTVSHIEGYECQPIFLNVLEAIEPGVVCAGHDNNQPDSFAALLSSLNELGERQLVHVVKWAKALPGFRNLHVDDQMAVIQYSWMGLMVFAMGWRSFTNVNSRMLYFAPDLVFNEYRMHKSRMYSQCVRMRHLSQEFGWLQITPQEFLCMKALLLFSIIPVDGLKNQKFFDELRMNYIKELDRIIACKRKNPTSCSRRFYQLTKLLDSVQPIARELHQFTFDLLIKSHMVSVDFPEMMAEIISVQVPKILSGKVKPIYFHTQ

Row | SMILES | Potency [1] | Potency [2] | Potency [3] | Potency [4] | Potency [5] | outcome [6] | Potency [7] | Potency [8]
1 | CCC(C)(O)CCC=C(C)C (stereo unspecified) | inactive | inactive | inactive | inactive | inactive | inactive | inactive | –
2 | CCCc1c(OCCCOc2ccc(OCC(=O)O)cc2)ccc(C(C)=O)c1O | inactive | inactive | 17.2 µM (active) | – | inactive | inactive | inactive | inactive
3 | C/C=C(\C)C(=O)OCCC(C)CCC=C(C)C (stereo unspecified) | inactive | inactive | inactive | inactive | – | – | – | –
4 | C[Si]1(C)O[Si](C)(C)O[Si](C)(C)O1 | inactive | inactive | inactive | inactive | – | inactive | inactive | –
5 | C=C(C)C(=O)OCCOC(=O)CC(C)=O | inactive | inactive | inactive | inactive | – | inactive | inactive | –
6 | COC(=O)[C@@H]1CC2=CC(=O)CC[C@]2(C)[C@@]23O[C@@H]2C[C@@]2(C)[C@@H](CC[C@@]24CCC(=O)O4)[C@H]13 | inactive | inactive | inactive | inactive | inactive | inactive | inactive | –
7 | CCN(Cc1cccc(S(=O)(=O)O)c1)c1ccc(C(=C2C=CC(=[N+](CC)Cc3cccc(S(=O)(=O)[O-])c3)C=C2)c2ccccc2)cc1 | inactive | inactive | inactive | inactive | inactive | inactive | inactive | –
8 | OCC1CC=CCC1 (stereo unspecified) | inactive | inactive | inactive | inactive | – | inactive | inactive | –
9 | COc1ccc([C@@H]2Sc3ccccc3NC(=O)[C@@H]2O)cc1 | inactive | inactive | inactive | inactive | inactive | inactive | inactive | –
10 | Fc1c(F)c(F)c(Br)c(F)c1F | inactive | inactive | inactive | inactive | – | inactive | inactive | –
11 | COc1cc2c(cc1OC)-c1cc(=Nc3c(C)cc(C)cc3C)n(C)c(=O)n1CC2 | 0.596 µM (active) | inactive | inactive | inactive | inactive | inactive | inactive | –
12 | OCCSc1ccccc1 | inactive | inactive | 19.3 µM (active) | – | inactive | inactive | inactive | –
13 | Nc1ccc(S(=O)(=O)O)cc1 | inactive | inactive | inactive | inactive | inactive | – | – | –
14 | CC(CCc1ccc2c(c1)OCO2)NN (stereo unspecified) | inactive | inactive | inactive | inactive | inactive | inactive | inactive | –
15 | C[C@@H]1C[C@H]2[C@@H]3CCC4=CC(=O)C=C[C@]4(C)[C@@]3(F)[C@@H](O)C[C@]2(C)[C@@]1(O)C(=O)CO | 0.492 µM (active) | inactive | inactive | inactive | – | – | – | –
16 | Nc1ccc(S(=O)(=O)O)c(N)c1 | inactive | inactive | inactive | inactive | inactive | inactive | inactive | –

Row | SMILES | Potency [1] | Potency [2] | Potency [3] | Potency [4] | Potency [5] | outcome [6] | Potency [7] | Potency [8]
17 | CCC(C)=O | inactive | inactive | inactive | inactive | – | – | – | –
18 | CC(=O)Nc1ccccc1C | inactive | inactive | inactive | inactive | inactive | inactive | inactive | –
19 | O=C(C(=O)c1ccccc1)c1ccccc1 | inactive | inactive | inactive | inactive | – | – | – | –
20 | O=C(O)Cc1ccc(-c2ccccc2)cc1 | inactive | inactive | inactive | inactive | inactive | inactive | inactive | –
21 | CCC1(C)CC(=O)NC1=O (stereo unspecified) | inactive | inactive | inactive | inactive | inactive | – | – | –
22 | CCOC(=O)OCC | inactive | inactive | inactive | inactive | inactive | inactive | inactive | –
23 | c1cc[c]([Bi]([c]2ccccc2)[c]2ccccc2)cc1 | 13.7 µM (active) | inactive | inactive | inactive | inactive | inactive | inactive | –
24 | COCC(O)CO (stereo unspecified) | inactive | inactive | inactive | inactive | inactive | inactive | inactive | –
25 | CC(N)CN (stereo unspecified) | inactive | inactive | inactive | inactive | inactive | inactive | inactive | –
26 | CNC(=O)N(c1ccccc1)c1ccccc1 | 6.89 µM (active) | inactive | inactive | inactive | inactive | inactive | inactive | –
27 | COC(=O)c1cc(S(N)(=O)=O)ccc1OC | inactive | inactive | inactive | inactive | inactive | inactive | inactive | –
28 | CN1CCN(CCCN2c3ccccc3Sc3ccc(S(=O)(=O)N(C)C)cc32)CC1 | 13.3 µM (active) | inactive | 23.7 µM (active) | 23.7 µM (active) | – | inactive | 29.8 µM (active) | –
29 | CCCCC(=O)O[C@]1(C(=O)CO)CC[C@H]2[C@@H]3CCC4=CC(=O)CC[C@]4(C)[C@H]3[C@@H](O)C[C@@]21C | inactive | inactive | inactive | inactive | inactive | inactive | – | –
30 | Nc1c(I)cc(I)c(C(=O)N(CCC(=O)O)c2ccccc2)c1I | inactive | inactive | inactive | inactive | – | – | – | –
31 | O=C(NCCCN1CCOCC1)c1ccc(Cl)cc1 | inactive | inactive | inactive | inactive | inactive | inactive | inactive | –
